Drawing on PubChem BioAssay (NCI), this text covers growth inhibition for 40 compounds.

Structures are written as SMILES. “And” between values parts separate entries of the source, which are not always exact repeats. Equal entries are not always repeated. Compounds without any hit were thinned out: in the full panel of roughly 79,000, 15% have a hit. Unmarked numbers belong to inactive results. The source made the active and inactive calls. Rule as the data show it: active = growth inhibition above about 70%; inactive = the rest.

The nature of one experiment: NCI Yeast Anticancer Drug Screen. Data for the sgs1 mgt1 strain (AID 161).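 Also: 0% = growth of cultures given vehicle only.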 Conditions: S. cerevisiae sgs1 mgt1 strain, active compounds read high; at 50.0 µM unless noted. The method in brief:
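Compounds are added to genetically altered yeast, and growth is compared with cultures given vehicle alone to give percent inhibition.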
Regarding `Cc1ccc2c(c1)C(C)(C)C(C)(C)C2(C)C`, the growth inhibition was -0.05%.

Take `CCOc1ccccc1Nc1ccc(N)cc1S(=O)(=O)O`: the growth inhibition is -31.5%.

For `CC(C)COC(=O)C(CC(C)C)NC(=O)C(C)O` (stereo not given), the growth inhibition was -13.3%.

As to `CC(C)CC1N=C(NN=C(CCl)CCl)OP1(=O)NCCCCCCNP1(=O)OC(NN=C(CCl)CCl)=NC1CC(C)C` (stereo not given), the growth inhibition is 2.95%.

On to `CCOC(=O)Cc1ccc2ccccc2c1`, for which the growth inhibition was -1.95%.

For `Cc1cc2c(cc1Cl)SC(NNC1=NCCN1)=NS2(=O)=O`, the growth inhibition was -20%.

Turning to `CC1=C(C(=O)Nc2ccccc2)C(c2ccc3c(c2)OCO3)C(C(=O)Nc2ccccc2)=C(C)N1`, the growth inhibition was 10.5%.

In the case of `O=C(CC(=O)c1cc(Cl)ccc1O)c1ccc2ccccc2n1`, the growth inhibition was 18.8%.

On to `COc1cc(/C=C/C(=O)c2c(=O)o[nH][n+]2-c2ccccc2)ccc1[O-]`, for which the growth inhibition is 16.1%.

Take `O=C(/C=C/c1ccccc1)c1ccccc1`: the growth inhibition was -8.65% and -18.8%.

For the compound `O=C(O)c1ccccc1Br`, the growth inhibition was -13.6%.

`Clc1nc(NCCc2ccccc2)c2ncn(-c3ccccc3)c2n1`: the growth inhibition is 34.1%.

Take `Cc1ccc(C(=O)O)cc1`: the growth inhibition was 0.65%.

As for `CC(=O)Nc1ccc(NC(=O)NCCCCCCNC(=O)Nc2ccc(NC(C)=O)cc2)cc1`, the growth inhibition is -21.6%.

For `Cc1nc2ccccc2c2ccc([N+](=O)[O-])cc12`, the growth inhibition is 0.25%.

On to `C[N+]1(C)CCc2cc(O)c(O)cc2C1Cc1ccc(O)c(O)c1` (stereo not given), for which the growth inhibition was -29.6%.

Take `O=c1[nH]c(=O)c2nc3c(=O)[nH]c(=O)[nH]c3nc2[nH]1`: the growth inhibition was 0.95%.

Consider `Cc1ccc(N=C2S/C(=C3/CCC=C3N3CCOCC3)N(c3ccc(Cl)cc3)C2=Nc2ccc(C)cc2)cc1`, for which the growth inhibition is -14.9%.

`CC(=O)OCC1OC(n2c(Br)nc3c(=O)[nH]c(N)nc32)C(OC(C)=O)C1OC(C)=O` (stereo not given): the growth inhibition was 0.8%.

`C1COC2(OC1)OCCCO2`: the growth inhibition is -7.85%.

On to `Cc1nn2c(nnn2CCO)c1-c1ccccc1`, for which the growth inhibition was -15%.

`O=C(O)CCC1=Nc2cccc3cccc(c23)NC1=O`: the growth inhibition is 7.75%.

Turning to `CC(=O)Nc1nc(SCc2ccccc2)c2[nH]cnc2n1`, the growth inhibition is 0.6%.

For `CCc1ccc(NS(=O)(=O)c2ccccc2[N+](=O)[O-])cc1`, the growth inhibition was 61.8%.

Regarding `O=C(O)c1cc([N+](=O)[O-])cc2c(=O)c3cnccc3[nH]c12`, the growth inhibition was -1.95%.

On to `CCCCCCOc1ccccc1CO`, for which the growth inhibition is -1.5%.

With `Cc1c(=O)n(C)c2ccccc2[n+]1[O-]`, the growth inhibition is 11.7%.

As to `CS(=O)(=O)c1nc2[nH]cnc(=S)c2[nH]1`, the growth inhibition was -3.5%.

As to `Clc1nc2n(c1/C=C/c1cccs1)CCS2`, the growth inhibition is 56.4%.

`CN(C)/C=N/NC(=O)/C(C#N)=C/N(C)C`: the growth inhibition is -8.15%.

`CN1CNC(=O)NC1`: the growth inhibition was -12.3% and 9.8%.

Take `O=[N+]([O-])c1ccn(Cc2ccccc2)c1`: the growth inhibition was 5.65%.

Take `CC1=CC(C)C(C(=O)OCC(C)C)C(C(=O)OCC(C)C)C1` (stereo not given): the growth inhibition is -5.1%.

For the compound `NC(=S)c1cccc(OCCc2ccccc2)c1`, the growth inhibition is 99% (active).

Consider `OC(COc1cccc(C(F)(F)F)c1)CN1CCN(c2cccc(F)c2)CC1` (stereo not given), for which the growth inhibition is 99.1% (active).

Take `COC1OC(CO)C(O)C1OS(C)(=O)=O` (stereo not given): the growth inhibition is -10.3%.

As for `CCc1ccc(NC(=O)c2ccccc2)cc1CC`, the growth inhibition is -2.5%.

Regarding `OC1(Cc2ccccc2)CCCCCC1`, the growth inhibition is 2.15%.

With `Cc1ccccc1N=C(N)N`, the growth inhibition is -1.35%.

For `CCCCCCCCCCCCN1CCCC(O)C1` (stereo not given), the growth inhibition is 74.4% (active).

A short description of a further experiment: NCI Yeast Anticancer Drug Screen. Data for the cln2 rad14 strain (AID 165).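 Also: 0% = growth equal to vehicle treated cultures.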 Conditions: S. cerevisiae cln2 rad14 strain, active compounds read high; at 50.0 µM unless noted. An outline of the steps: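 Readout is yeast growth inhibition versus vehicle-treated controls, using a strain with cln2 and rad14 alterations exposed to compound.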
With `Cc1ccc2c(c1)C(C)(C)C(C)(C)C2(C)C`, the growth inhibition was 0.4%.

For `CCOc1ccccc1Nc1ccc(N)cc1S(=O)(=O)O`, the growth inhibition was -6.2%.

With `CC(C)COC(=O)C(CC(C)C)NC(=O)C(C)O` (stereo not given), the growth inhibition was 10.8%.

Take `CC(C)CC1N=C(NN=C(CCl)CCl)OP1(=O)NCCCCCCNP1(=O)OC(NN=C(CCl)CCl)=NC1CC(C)C` (stereo not given): the growth inhibition was 4.75%.

With `CCOC(=O)Cc1ccc2ccccc2c1`, the growth inhibition was 1.2%.

Turning to `Cc1cc2c(cc1Cl)SC(NNC1=NCCN1)=NS2(=O)=O`, the growth inhibition is -2.25%.

Take `CC1=C(C(=O)Nc2ccccc2)C(c2ccc3c(c2)OCO3)C(C(=O)Nc2ccccc2)=C(C)N1`: the growth inhibition is 17.1%.

Regarding `O=C(CC(=O)c1cc(Cl)ccc1O)c1ccc2ccccc2n1`, the growth inhibition is -21.8%.

Consider `COc1cc(/C=C/C(=O)c2c(=O)o[nH][n+]2-c2ccccc2)ccc1[O-]`, for which the growth inhibition is 20.9%.

Take `O=C(/C=C/c1ccccc1)c1ccccc1`: the growth inhibition was -41% and -36.2%.

As to `O=C(O)c1ccccc1Br`, the growth inhibition was -6.95%.

`Clc1nc(NCCc2ccccc2)c2ncn(-c3ccccc3)c2n1`: the growth inhibition was 12.9%.

Turning to `Cc1ccc(C(=O)O)cc1`, the growth inhibition is -15.6%.

On to `CC(=O)Nc1ccc(NC(=O)NCCCCCCNC(=O)Nc2ccc(NC(C)=O)cc2)cc1`, for which the growth inhibition is -20.6%.

For `Cc1nc2ccccc2c2ccc([N+](=O)[O-])cc12`, the growth inhibition was -31.1%.

As to `C[N+]1(C)CCc2cc(O)c(O)cc2C1Cc1ccc(O)c(O)c1` (stereo not given), the growth inhibition was 23.4%.

For `O=c1[nH]c(=O)c2nc3c(=O)[nH]c(=O)[nH]c3nc2[nH]1`, the growth inhibition is -5.95%.

For the compound `Cc1ccc(N=C2S/C(=C3/CCC=C3N3CCOCC3)N(c3ccc(Cl)cc3)C2=Nc2ccc(C)cc2)cc1`, the growth inhibition is -14.6%.

With `CC(=O)OCC1OC(n2c(Br)nc3c(=O)[nH]c(N)nc32)C(OC(C)=O)C1OC(C)=O` (stereo not given), the growth inhibition is -14.8%.

As to `C1COC2(OC1)OCCCO2`, the growth inhibition was -71.5%.

Take `Cc1nn2c(nnn2CCO)c1-c1ccccc1`: the growth inhibition is -10.6%.

Consider `O=C(O)CCC1=Nc2cccc3cccc(c23)NC1=O`, for which the growth inhibition is -3.35%.

`CC(=O)Nc1nc(SCc2ccccc2)c2[nH]cnc2n1`: the growth inhibition is -43.5%.

In the case of `CCc1ccc(NS(=O)(=O)c2ccccc2[N+](=O)[O-])cc1`, the growth inhibition is 25.3%.

As for `O=C(O)c1cc([N+](=O)[O-])cc2c(=O)c3cnccc3[nH]c12`, the growth inhibition was -25.6%.

For `CCCCCCOc1ccccc1CO`, the growth inhibition was 2%.

Regarding `Cc1c(=O)n(C)c2ccccc2[n+]1[O-]`, the growth inhibition is -8.65%.

`CS(=O)(=O)c1nc2[nH]cnc(=S)c2[nH]1`: the growth inhibition is 10.9%.

As for `Clc1nc2n(c1/C=C/c1cccs1)CCS2`, the growth inhibition was 13.9%.

Regarding `CN(C)/C=N/NC(=O)/C(C#N)=C/N(C)C`, the growth inhibition is -24.8%.

Turning to `CN1CNC(=O)NC1`, the growth inhibition is 4.05% and 8.2%.

Take `O=[N+]([O-])c1ccn(Cc2ccccc2)c1`: the growth inhibition was -41.5%.

Consider `CC1=CC(C)C(C(=O)OCC(C)C)C(C(=O)OCC(C)C)C1` (stereo not given), for which the growth inhibition is 1.45%.

For `NC(=S)c1cccc(OCCc2ccccc2)c1`, the growth inhibition is 96.3% (active).

With `OC(COc1cccc(C(F)(F)F)c1)CN1CCN(c2cccc(F)c2)CC1` (stereo not given), the growth inhibition is 97.9% (active).

As for `COC1OC(CO)C(O)C1OS(C)(=O)=O` (stereo not given), the growth inhibition is -1.2%.

Regarding `CCc1ccc(NC(=O)c2ccccc2)cc1CC`, the growth inhibition was -97.3%.

With `OC1(Cc2ccccc2)CCCCCC1`, the growth inhibition was -64.7%.

For `Cc1ccccc1N=C(N)N`, the growth inhibition is -3.3%.

With `CCCCCCCCCCCCN1CCCC(O)C1` (stereo not given), the growth inhibition is 56.4%.
